# Laboratory results from PubChem BioAssay (NCI).
# Compounds without any hit were thinned out: in the full panel of roughly 79,000, 15% have a hit. Values without a mark were called inactive. Activity calls are given as the source filed them. Rule as the data show it: active = growth inhibition above about 70%; inactive = the rest.
# Legend:
# [1] = NCI Yeast Anticancer Drug Screen. Data for the rad50 strain (AID 155);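 also: 0% = growth of vehicle-only cultures of the same strain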; conditions: S. cerevisiae rad50 strain growth inhibition, stronger effect = higher value
# How it was run: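 Yeast carrying a defined DNA repair defect were exposed to test compounds, and growth was compared with vehicle-treated controls to give percent inhibition.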
# [2] = NCI Yeast Anticancer Drug Screen. Data for the mec2-1 strain (AID 157); conditions: S. cerevisiae mec2-1 strain, stronger effect = higher value
# How it was run: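 Mutant yeast (mec2-1) grown with compound; growth inhibition relative to vehicle control reported.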
# [3] = NCI Yeast Anticancer Drug Screen. Data for the sgs1 mgt1 strain (AID 161);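 also: 0% = growth of cultures given vehicle only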; conditions: S. cerevisiae sgs1 mgt1 strain, stronger effect = higher value
# How it was run: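 Growth of a repair-deficient yeast mutant was monitored after compound treatment and expressed as inhibition relative to vehicle-treated cultures.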
# [4] = NCI Yeast Anticancer Drug Screen. Data for the cln2 rad14 strain (AID 165);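 also: 0% = growth equal to vehicle treated cultures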; conditions: S. cerevisiae cln2 rad14 strain, stronger effect = higher value
# How it was run: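 Readout is yeast growth inhibition versus vehicle-treated controls, using a strain with cln2 and rad14 alterations exposed to compound.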
# [5] = NCI Yeast Anticancer Drug Screen. Data for the bub3 strain (AID 167); conditions: S. cerevisiae bub3 mutant strain, stronger effect = higher value
# How it was run: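 Compounds were applied to a genetically altered yeast strain carrying a cell-cycle control defect. Growth inhibition was scored against vehicle-treated controls.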
# [6] = NCI Yeast Anticancer Drug Screen. Data for the mlh1 rad18 strain (AID 175); conditions: S. cerevisiae mlh1 rad18 strain growth inhibition, stronger effect = higher value
# How it was run: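 Genetically defined yeast (DNA repair-deficient) exposed to compounds; growth inhibition determined relative to vehicle.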
# [7] = at 5.0 µM (retest, dose inferred, filed as 0.5)
# [8] = at 50.0 µM (retest, dose inferred, filed as 5.0)
SMILES,"growth inhibition [1, 7]","growth inhibition [1, 8]","growth inhibition [2, 7]","growth inhibition [2, 8]","growth inhibition [3, 7]","growth inhibition [3, 8]","growth inhibition [4, 7]","growth inhibition [4, 8]","growth inhibition [5, 7]","growth inhibition [5, 8]","growth inhibition [6, 7]","growth inhibition [6, 8]"
CCSC(=O)c1ccc([N+](=O)[O-])o1,20%,99% (active),6%,100% (active),31%,100% (active),9%,99% (active),13%,100% (active),-9%,99% (active)
CC(C)(C)C(=O)CC(c1ccccc1)c1ccccc1,11%,20%,-1%,3%,5%,30%,12%,0%,10%,22%,-13%,9%
Cc1cccc(N=NC(C#N)C#N)c1,30%,95% (active),10%,96% (active),24%,95% (active),-7%,86% (active),1%,94% (active),-9%,95% (active)
C=COC(=O)c1ccccc1C(=O)OCCCC,8%,22%,-2%,3%,5%,37%,7%,-6%,4%,27%,18%,6%
Cc1ccc2[nH]cc(CC(=O)O)c2c1,95% (active),99% (active),97% (active),100% (active),99% (active),100% (active),42%,99% (active),99% (active),100% (active),85% (active),99% (active)
Cc1ccccc1OCc1cccc(Cl)c1,8%,23%,-1%,4%,4%,43%,9%,-10%,4%,17%,-5%,6%
O=C(O)c1ccc(-c2ccccc2)cc1,12%,80% (active),0%,38%,12%,69%,-1%,39%,-1%,42%,-1%,47%
CC(=O)Oc1ccc(OC(C)=O)c2c1CC=CC2,3%,2%,-1%,1%,2%,10%,0%,11%,4%,8%,-20%,2%
C/C(=N\Nc1ccc(Cl)cc1)C(=O)O,17%,97% (active),-2%,98% (active),14%,99% (active),8%,98% (active),29%,99% (active),-29%,96% (active)
C(CCc1nn[nH]n1)CCC1CCCCC1,13%,98% (active),10%,98% (active),11%,95% (active),19%,97% (active),11%,98% (active),-16%,97% (active)
CN(C)CNC(=S)S,98% (active),99% (active),97% (active),100% (active),100% (active),100% (active),97% (active),51%,99% (active),100% (active),97% (active),98% (active)
CCOS(=O)(=O)CC(C)(C)C,7%,92% (active),3%,80% (active),8%,59%,-1%,13%,4%,68%,-21%,86% (active)
COc1cccc(NC(=O)c2c(SC)c(C#N)c(=O)n(N)c2N)c1,4%,99% (active),10%,99% (active),7%,99% (active),7%,98% (active),7%,99% (active),8%,99% (active)
